Records with an inconclusive call do not appear. Calls of active or inactive are those of the source. Rule for the calls, unless noted: active = hit-call score of the fitted dose curve at least 0.9, where 1 is the maximum; inconclusive = response in the unintended direction; inactive = score below 0.9.
Experiments:
[1] = read-out: Broad substrate specificity ATP-binding cassette transporter ABCG2 (Homo sapiens) (UniProt Q9UNQ0); test: CLD_ABCG2_48hr: CellzDirect (CLD) Gene Expression Assay for ABC Transporter (ABCG2) at 48 hours (AID 2283704)
Outline: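 ABCG2 transcript measured at 48 h by quantitative nuclease protection (chemiluminescent) and fitted for increase relative to 0.2% DMSO. Hepatocyte cultures from separate donors got fresh compound daily over two days; morphology annotated cytotoxicity.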

[2] = read-out: alkyl and aryl transferase (GSTA2), GSTA2 (gene 2939); test: CLD_GSTA2_48hr: CellzDirect (CLD) Gene Expression Assay for alkyl and aryl transferase (GSTA2) at 48 hours (AID 2283708);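 note: active means mRNA induction above DMSO vehicle baseline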
Outline: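 GSTA2 mRNA quantified by qNPA chemiluminescence in human primary hepatocyte lysates after 48 h of daily fresh chemical dosing. Increases fitted against 0.2% DMSO vehicle baseline; cytotoxicity from morphology annotated yes/no.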

[3] = read-out: glucuronosyltransferase (UGT1A1), UGT1A1 (gene 54658); test: CLD_UGT1A1_48hr: CellzDirect (CLD) Gene Expression Assay for glucuronosyltransferase (UGT1A1) at 48 hours (AID 2283709);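 note: actives increase expression relative to DMSO so potency refers to induction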
Outline: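 Quantitative nuclease protection assay (chemiluminescent) for UGT1A1 mRNA at 48 h in human hepatocyte cultures from two donors, redosed daily with fresh solutions. Induction fitted relative to 0.2% DMSO; phase-contrast morphology annotated cytotoxicity.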

[4] = read-out: Glyceraldehyde-3-phosphate dehydrogenase (Homo sapiens) (UniProt P04406); test: CLD_GAPDH_48hr: CellzDirect (CLD) Gene Expression Assay for Baseline Control (Glyceraldehyde 3-phosphate dehydrogenase) at 48 hours (AID 2283706);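 note: active means higher GAPDH mRNA than DMSO vehicle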
Outline: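 GAPDH baseline-control readout: qNPA chemiluminescent mRNA quantitation in human liver primary cells 48 h after daily dosing on two consecutive days, vehicle 0.2% DMSO; gain of signal fitted against DMSO, cytotoxicity flagged by phase-contrast morphology.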

[5] = read-out: xenobiotic metabolism (CYP1A2), CYP1A2 (gene 1544); test: CLD_CYP1A2_48hr: CellzDirect (CLD) Gene Expression Assay for xenobiotic metabolism (CYP1A2) at 48 hours (AID 2283703)
Outline: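 Cytotoxicity was flagged yes/no from morphology, while CYP1A2 transcript induction was detected by qNPA chemiluminescence after a 48-hour exposure. Human primary hepatocyte cultures from separate donors received fresh dosing solutions daily over two days, with 0.2% DMSO as vehicle and baseline.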

[6] = read-out: organic anion transporter (SLCO1B1), SLCO1B1 (gene 10599); test: CLD_SLCO1B1_48hr: CellzDirect (CLD) Gene Expression Assay for organic anion transporter (SLCO1B1) at 48 hours (AID 2283707)
Outline: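 SLCO1B1 transcript quantified by qNPA with chemiluminescent readout after 48 h of once-daily chemical exposure. Cultured human primary hepatocytes came from two donors, with 0.2% DMSO vehicle; positive-direction fitting against DMSO, cytotoxicity flagged by morphology.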

[7] = read-out: xenobiotic metabolism (CYP1A1), CYP1A1 (gene 1543); test: CLD_CYP1A1_48hr: CellzDirect (CLD) Gene Expression Assay for xenobiotic metabolism (CYP1A1) at 48 hours (AID 2283705)
Outline: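 CYP1A1 transcript measured by quantitative nuclease protection (chemiluminescent) 48 h after two daily treatments of human hepatocyte cultures, versus 0.2% DMSO. Morphology-based cytotoxicity flags accompany data; two donor preparations used.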

[8] = read-out: HMG-CoA synthase (HMGCS2), HMGCS2 (gene 3158); test: CLD_HMGCS2_48hr: CellzDirect (CLD) Gene Expression Assay for HMG-CoA synthase (HMGCS2) at 48 hours (AID 2283711)
Outline: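 mRNA induction read by qNPA chemiluminescence, 48 h after dosing. Cultured primary human liver cells (two donor preparations) received fresh compound daily over two days against 0.2% DMSO vehicle; morphology-based cytotoxicity noted alongside.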

[9] = STM_H9_OrnithineISnorm_perc: Stemina devTOX quickPredict H9 human embryonic stem cell (hESC)-based Assay for Ornithine (ORN) Metabolite Biomarker, Normalized (AID 2283712; active = hit-call score of the fitted dose curve at least 0.9, where 1 is the maximum; inactive = score below 0.9;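 note: ornithine released into spent medium during last day measured by mass spectrometry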)
Outline: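 Ornithine secreted by H9 hESCs after 72h compound treatment (daily media/compound renewal) was quantified in final-day media by UPLC-HRMS. Values are isotope-standard-normalized, expressed relative to 0.1% DMSO, fitted in positive direction.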

[10] = read-out: Cytochrome P450 2C19 (Homo sapiens) (UniProt P33261); test: CLD_CYP2C19_48hr: CellzDirect (CLD) Gene Expression Assay for xenobiotic metabolism (CYP2C19) at 48 hours (AID 2283700);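 note: fitted upward so actives raise CYP2C19 mRNA above the 0.2% DMSO vehicle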
Outline: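 CYP2C19 mRNA induction read by chemiluminescent quantitative nuclease protection assay after 48 h, with fresh compound added daily for two days to cultured human liver hepatocytes. Activity fitted upward against 0.2% DMSO vehicle.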

Sequence of Glyceraldehyde-3-phosphate dehydrogenase (Homo sapiens) (P04406 whole entry, looked up): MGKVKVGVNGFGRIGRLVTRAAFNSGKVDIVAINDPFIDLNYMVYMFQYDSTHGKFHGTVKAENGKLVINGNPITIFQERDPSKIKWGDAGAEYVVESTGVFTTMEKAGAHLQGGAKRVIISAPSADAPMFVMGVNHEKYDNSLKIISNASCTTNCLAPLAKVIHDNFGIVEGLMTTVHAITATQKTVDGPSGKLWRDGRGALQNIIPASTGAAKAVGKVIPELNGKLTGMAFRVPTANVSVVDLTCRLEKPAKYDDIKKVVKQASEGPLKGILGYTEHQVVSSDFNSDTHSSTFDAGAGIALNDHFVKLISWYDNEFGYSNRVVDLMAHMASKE
Sequence of Broad substrate specificity ATP-binding cassette transporter ABCG2 (Homo sapiens) (Q9UNQ0 whole entry, looked up): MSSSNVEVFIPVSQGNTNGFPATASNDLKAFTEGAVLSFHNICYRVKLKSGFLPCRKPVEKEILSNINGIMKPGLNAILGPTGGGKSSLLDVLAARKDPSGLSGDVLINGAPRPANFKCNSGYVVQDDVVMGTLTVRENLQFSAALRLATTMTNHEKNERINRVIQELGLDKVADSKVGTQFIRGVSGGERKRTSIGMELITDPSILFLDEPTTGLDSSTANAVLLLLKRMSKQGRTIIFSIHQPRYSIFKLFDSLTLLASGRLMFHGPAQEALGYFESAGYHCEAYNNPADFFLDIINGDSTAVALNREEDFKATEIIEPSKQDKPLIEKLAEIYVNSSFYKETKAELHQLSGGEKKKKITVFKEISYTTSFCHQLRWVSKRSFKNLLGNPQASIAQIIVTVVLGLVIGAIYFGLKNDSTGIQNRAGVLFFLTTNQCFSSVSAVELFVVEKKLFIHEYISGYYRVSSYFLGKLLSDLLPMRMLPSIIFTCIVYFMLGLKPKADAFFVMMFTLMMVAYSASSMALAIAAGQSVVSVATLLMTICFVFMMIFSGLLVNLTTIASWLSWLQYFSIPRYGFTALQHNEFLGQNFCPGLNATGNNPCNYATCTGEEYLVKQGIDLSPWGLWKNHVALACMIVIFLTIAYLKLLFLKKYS
Sequence of Cytochrome P450 2C19 (Homo sapiens) (P33261 whole entry, looked up): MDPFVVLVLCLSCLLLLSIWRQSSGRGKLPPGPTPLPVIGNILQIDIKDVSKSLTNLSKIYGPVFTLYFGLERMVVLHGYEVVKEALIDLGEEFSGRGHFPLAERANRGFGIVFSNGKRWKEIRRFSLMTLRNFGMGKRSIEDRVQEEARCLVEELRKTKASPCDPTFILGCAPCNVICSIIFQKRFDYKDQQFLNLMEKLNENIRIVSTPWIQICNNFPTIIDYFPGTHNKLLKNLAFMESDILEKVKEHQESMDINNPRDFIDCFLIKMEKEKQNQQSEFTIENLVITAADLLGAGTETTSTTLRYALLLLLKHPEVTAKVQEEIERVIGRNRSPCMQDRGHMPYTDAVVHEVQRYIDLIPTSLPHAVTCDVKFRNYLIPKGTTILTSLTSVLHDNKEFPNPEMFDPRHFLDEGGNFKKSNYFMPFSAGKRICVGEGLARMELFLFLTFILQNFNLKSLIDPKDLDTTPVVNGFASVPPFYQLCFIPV

ClC1C(Cl)C(Cl)C(Cl)C(Cl)C1Cl (stereo unspecified)
outcome [1]: inactive | outcome [2]: inactive | outcome [3]: inactive

O=[N+]([O-])/N=C1\NCCN1Cc1ccc(Cl)nc1
outcome [4]: inactive | outcome [2]: inactive | outcome [3]: inactive

O=[N+]([O-])c1c(Cl)c(Cl)c(Cl)c(Cl)c1Cl
AC50 [5]: 3.86 µM (active) | outcome [1]: inactive | outcome [6]: inactive | outcome [2]: inactive | outcome [3]: inactive

CCCN(CCC)c1c([N+](=O)[O-])cc(C(F)(F)F)cc1[N+](=O)[O-]
outcome [2]: inactive | AC50 [3]: 3.27 µM (active)

Clc1ccccc1-c1nnc(-c2ccccc2Cl)nn1
outcome [1]: inactive | AC50 [7]: 9.05 µM (active) | outcome [2]: inactive | outcome [3]: inactive | outcome [8]: inactive

CCS(=O)(=O)c1cccnc1S(=O)(=O)NC(=O)Nc1nc(OC)cc(OC)n1
outcome [1]: inactive | outcome [4]: inactive | outcome [6]: inactive | outcome [2]: inactive | outcome [3]: inactive

CCOCN(C(=O)CCl)c1c(C)cccc1CC
outcome [1]: inactive | AC50 [2]: 20 µM (active) | outcome [3]: inactive | outcome [9]: inactive

COP(=S)(OC)Oc1ccc([N+](=O)[O-])cc1
outcome [1]: inactive | outcome [6]: inactive | AC50 [3]: 6.74 µM (active)

CN1CSC(=S)N(C)C1
outcome [1]: inactive | outcome [4]: inactive | outcome [2]: inactive | outcome [3]: inactive

COC(=O)c1ccccc1S(=O)(=O)NC(=O)N(C)c1nc(C)nc(OC)n1
outcome [5]: inactive | outcome [4]: inactive | outcome [2]: inactive | outcome [3]: inactive

CC1(C)C(C=C(Cl)Cl)C1C(=O)OC(C#N)c1ccc(F)c(Oc2ccccc2)c1 (stereo unspecified)
outcome [10]: inactive | outcome [2]: inactive | outcome [3]: inactive | outcome [8]: inactive | outcome [9]: inactive

[2H]C1([2H])[n+]2ccccc2-c2cccc[n+]2C1([2H])[2H]
outcome [1]: inactive | outcome [4]: inactive | outcome [2]: inactive
